About 7,900 targets were measured; listed, in parts, are those with a hit and a random draw of the rest. About 0.6% of all pairs of compound and target were hits. A number with no mark means an inactive call.
Key:
Experiment in all cases: log2 fold change, soluble protein after heating vs DMSO (PISA); higher = thermal stabilisation; K562 cells, 10 uM, 30 min; active = over 0.2 and 3.5 SD of the protein, either way, in both replicates (recomputed)
[1] = compound: NC(=O)Nc1cc(-c2cccc(F)c2)sc1C(=O)N[C@H]1CCCNC1
How it was run: (§1)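 Values are thermal stability changes relative to control samples and are taken from duplicates. They are stated as log2 fold changes. Before quantification by TMTpro 16plex LC-MS/MS with equalised channel sums, K562 cells at 2×10^6 cells/mL were treated with 10 μM compound for 30 min, heated in aliquots for 3 min across 48°C-58°C, pooled, extracted in PBS with 0.5% NP-40 at 4°C, and centrifuged at 21,000xg for 90 min to give the soluble supernatant.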

[2] = compound: NC(=O)c1cnc(N[C@@H]2CCCC[C@@H]2N)nc1Nc1cccc(-n2nccn2)c1
How it was run: as §1

[3] = compound: NC1(c2ccc(-c3nc4ccn5c(=O)[nH]nc5c4cc3-c3ccccc3)cc2)CCC1
How it was run: as §1

[4] = compound: NCC(=O)Nc1ccc(-n2nc(C(F)(F)F)cc2-c2ccc3c(ccc4ccccc43)c2)cc1
How it was run: as §1

entinostat = compound: Nc1ccccc1NC(=O)c1ccc(CNC(=O)OCc2cccnc2)cc1 [entinostat]
How it was run: as §1

vorinostat = compound: O=C(CCCCCCC(=O)Nc1ccccc1)NO [vorinostat]
How it was run: as §1

citarinostat = compound: O=C(CCCCCCNC(=O)c1cnc(N(c2ccccc2)c2ccccc2Cl)nc1)NO [citarinostat]
How it was run: as §1

silmitasertib = compound: O=C(O)c1ccc2c(c1)nc(Nc1cccc(Cl)c1)c1ccncc12 [silmitasertib]
How it was run: as §1

[5] = compound: O=C1NC(=O)C(c2cnc3ccccn23)=C1c1cn2c3c(cc(F)cc13)CN(C(=O)N1CCCCC1)CC2
How it was run: as §1

[6] = compound: c1cc(OCCN2CCCCC2)cc(-c2n[nH]c3ccc(-c4nnc[nH]4)cc23)c1
How it was run: as §1

UniProt Q96K49, sequence (Q96K49 whole entry, looked up): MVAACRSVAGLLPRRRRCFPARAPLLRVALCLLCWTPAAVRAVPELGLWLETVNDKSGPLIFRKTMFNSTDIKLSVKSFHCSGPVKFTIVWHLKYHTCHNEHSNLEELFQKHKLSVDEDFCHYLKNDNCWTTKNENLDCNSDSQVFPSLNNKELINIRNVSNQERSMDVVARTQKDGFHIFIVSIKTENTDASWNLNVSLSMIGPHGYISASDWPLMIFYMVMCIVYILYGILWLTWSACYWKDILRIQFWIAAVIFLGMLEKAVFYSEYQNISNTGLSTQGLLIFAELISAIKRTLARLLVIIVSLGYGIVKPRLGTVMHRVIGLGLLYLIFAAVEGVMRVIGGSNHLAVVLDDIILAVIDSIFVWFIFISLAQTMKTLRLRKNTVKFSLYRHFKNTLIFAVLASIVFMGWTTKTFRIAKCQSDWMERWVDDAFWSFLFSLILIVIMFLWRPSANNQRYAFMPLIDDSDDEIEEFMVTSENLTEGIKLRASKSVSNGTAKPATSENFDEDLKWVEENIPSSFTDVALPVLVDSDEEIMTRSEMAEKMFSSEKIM
UniProt Q15629, sequence (Q15629 whole entry, looked up): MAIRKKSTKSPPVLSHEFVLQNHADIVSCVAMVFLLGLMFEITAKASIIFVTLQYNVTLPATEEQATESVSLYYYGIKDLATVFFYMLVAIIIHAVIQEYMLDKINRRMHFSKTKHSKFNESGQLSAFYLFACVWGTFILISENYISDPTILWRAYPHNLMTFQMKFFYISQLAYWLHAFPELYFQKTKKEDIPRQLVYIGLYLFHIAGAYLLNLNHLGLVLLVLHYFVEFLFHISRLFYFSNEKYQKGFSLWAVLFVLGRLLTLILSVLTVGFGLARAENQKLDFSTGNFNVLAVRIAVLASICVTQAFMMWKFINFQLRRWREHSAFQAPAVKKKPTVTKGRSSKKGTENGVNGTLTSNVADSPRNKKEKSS
UniProt Q7L0Y3, sequence (Q7L0Y3 whole entry, looked up): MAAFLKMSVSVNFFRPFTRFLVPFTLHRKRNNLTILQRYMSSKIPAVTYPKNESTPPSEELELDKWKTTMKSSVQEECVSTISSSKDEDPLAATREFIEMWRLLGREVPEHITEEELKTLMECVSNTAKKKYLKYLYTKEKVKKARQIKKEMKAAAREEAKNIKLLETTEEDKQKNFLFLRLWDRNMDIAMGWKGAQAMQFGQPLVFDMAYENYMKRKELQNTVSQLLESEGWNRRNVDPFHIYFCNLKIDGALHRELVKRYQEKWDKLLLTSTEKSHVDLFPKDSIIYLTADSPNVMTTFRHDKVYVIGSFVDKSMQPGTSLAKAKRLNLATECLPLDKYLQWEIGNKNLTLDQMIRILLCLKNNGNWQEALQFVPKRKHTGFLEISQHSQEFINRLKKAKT
UniProt P13010, sequence (P13010 whole entry, looked up): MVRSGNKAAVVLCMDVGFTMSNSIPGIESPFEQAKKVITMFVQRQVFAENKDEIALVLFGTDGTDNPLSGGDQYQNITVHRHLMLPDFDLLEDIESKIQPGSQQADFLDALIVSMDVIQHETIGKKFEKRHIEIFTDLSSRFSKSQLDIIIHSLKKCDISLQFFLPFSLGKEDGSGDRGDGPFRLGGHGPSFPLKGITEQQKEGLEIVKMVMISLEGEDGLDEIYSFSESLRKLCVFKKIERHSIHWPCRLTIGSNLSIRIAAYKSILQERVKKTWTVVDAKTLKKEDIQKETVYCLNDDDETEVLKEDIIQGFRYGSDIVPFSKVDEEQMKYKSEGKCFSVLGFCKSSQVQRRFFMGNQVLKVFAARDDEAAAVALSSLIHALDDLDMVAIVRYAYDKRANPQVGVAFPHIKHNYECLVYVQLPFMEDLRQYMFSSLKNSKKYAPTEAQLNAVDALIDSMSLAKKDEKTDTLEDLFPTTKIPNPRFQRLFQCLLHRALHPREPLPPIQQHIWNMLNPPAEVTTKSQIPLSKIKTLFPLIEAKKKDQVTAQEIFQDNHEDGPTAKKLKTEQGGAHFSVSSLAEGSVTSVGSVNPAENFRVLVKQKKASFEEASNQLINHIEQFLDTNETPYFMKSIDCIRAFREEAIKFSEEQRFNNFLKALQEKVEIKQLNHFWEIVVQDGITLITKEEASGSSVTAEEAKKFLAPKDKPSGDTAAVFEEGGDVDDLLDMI
UniProt Q92890, sequence (Q92890 whole entry, looked up): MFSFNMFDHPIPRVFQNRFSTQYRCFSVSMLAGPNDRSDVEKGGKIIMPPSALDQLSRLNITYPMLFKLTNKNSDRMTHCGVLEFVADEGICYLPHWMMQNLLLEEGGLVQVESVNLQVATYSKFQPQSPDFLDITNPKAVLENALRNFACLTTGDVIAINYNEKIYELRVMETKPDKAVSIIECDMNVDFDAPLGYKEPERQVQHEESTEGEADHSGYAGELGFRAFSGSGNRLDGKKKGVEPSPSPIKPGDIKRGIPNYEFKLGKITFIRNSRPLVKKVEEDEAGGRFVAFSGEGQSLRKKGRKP
UniProt Q9UDW1, sequence (Q9UDW1 whole entry, looked up): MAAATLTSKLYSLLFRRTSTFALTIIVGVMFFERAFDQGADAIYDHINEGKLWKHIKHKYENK
UniProt Q12768, sequence (Q12768 whole entry, looked up): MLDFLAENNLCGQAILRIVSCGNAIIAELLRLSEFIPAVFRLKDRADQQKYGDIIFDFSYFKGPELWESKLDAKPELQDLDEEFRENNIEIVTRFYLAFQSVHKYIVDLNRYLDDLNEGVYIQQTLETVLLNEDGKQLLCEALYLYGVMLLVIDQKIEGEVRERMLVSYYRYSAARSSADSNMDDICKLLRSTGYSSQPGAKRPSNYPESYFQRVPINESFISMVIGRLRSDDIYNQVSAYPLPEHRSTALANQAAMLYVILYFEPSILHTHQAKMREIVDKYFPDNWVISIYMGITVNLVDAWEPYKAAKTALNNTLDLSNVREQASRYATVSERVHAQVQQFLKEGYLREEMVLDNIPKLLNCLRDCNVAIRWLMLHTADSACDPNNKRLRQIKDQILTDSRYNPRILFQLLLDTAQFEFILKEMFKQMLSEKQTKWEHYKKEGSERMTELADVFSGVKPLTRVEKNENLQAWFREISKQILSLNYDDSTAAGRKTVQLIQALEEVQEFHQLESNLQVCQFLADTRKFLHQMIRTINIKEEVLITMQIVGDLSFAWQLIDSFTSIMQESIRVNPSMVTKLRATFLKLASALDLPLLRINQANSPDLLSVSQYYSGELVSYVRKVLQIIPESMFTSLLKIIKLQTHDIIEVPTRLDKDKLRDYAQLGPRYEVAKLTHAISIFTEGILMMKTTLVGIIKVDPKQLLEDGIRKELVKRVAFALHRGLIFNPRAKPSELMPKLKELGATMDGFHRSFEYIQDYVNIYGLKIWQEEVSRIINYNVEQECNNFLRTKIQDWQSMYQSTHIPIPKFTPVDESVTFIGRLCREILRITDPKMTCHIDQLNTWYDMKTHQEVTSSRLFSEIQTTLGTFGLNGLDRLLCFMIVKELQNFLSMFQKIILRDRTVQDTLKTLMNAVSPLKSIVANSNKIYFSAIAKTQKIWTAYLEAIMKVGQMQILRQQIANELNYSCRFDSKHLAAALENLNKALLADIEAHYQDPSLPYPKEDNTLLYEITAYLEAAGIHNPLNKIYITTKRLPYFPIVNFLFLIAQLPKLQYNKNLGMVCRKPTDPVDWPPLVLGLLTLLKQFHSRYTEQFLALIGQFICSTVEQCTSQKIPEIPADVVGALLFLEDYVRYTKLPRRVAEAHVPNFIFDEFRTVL
UniProt Q9H6R7, sequence (Q9H6R7 whole entry, looked up): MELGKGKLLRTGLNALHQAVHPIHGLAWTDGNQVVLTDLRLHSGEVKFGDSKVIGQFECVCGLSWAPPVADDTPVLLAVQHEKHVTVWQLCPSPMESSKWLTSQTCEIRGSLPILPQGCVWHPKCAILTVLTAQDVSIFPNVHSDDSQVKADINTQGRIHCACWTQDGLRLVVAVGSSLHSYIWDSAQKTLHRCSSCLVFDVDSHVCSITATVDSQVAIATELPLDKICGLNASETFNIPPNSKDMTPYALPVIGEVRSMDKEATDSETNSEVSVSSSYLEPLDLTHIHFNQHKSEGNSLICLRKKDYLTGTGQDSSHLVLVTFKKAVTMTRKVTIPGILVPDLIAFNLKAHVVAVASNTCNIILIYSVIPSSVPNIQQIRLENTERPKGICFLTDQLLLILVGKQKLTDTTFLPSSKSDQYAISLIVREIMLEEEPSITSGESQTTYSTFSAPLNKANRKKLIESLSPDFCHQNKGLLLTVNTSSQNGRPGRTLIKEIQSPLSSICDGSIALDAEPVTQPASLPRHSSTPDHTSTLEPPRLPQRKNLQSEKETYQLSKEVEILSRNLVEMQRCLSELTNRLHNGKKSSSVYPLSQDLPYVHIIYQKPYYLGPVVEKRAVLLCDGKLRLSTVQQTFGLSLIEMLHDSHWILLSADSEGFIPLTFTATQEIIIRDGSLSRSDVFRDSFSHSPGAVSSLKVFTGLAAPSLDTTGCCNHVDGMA
UniProt Q9UBK9, sequence (Q9UBK9 whole entry, looked up): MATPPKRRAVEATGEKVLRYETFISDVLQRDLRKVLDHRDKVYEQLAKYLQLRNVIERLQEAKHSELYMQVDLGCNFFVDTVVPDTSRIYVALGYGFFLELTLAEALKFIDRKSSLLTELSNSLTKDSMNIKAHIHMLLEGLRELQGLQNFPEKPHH
UniProt Q9P0T7, sequence (Q9P0T7 whole entry, looked up): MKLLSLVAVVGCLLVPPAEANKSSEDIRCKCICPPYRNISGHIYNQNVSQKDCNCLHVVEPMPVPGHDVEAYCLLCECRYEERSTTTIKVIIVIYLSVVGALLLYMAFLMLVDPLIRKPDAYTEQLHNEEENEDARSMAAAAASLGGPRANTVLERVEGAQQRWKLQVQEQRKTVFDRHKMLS
UniProt Q9UEU0, sequence (Q9UEU0 whole entry, looked up): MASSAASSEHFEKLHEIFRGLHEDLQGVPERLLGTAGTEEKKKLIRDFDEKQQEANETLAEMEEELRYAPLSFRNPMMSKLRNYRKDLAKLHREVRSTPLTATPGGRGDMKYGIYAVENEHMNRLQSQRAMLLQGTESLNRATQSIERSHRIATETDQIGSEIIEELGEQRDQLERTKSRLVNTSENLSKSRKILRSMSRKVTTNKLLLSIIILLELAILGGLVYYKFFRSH

Target | log2 fold change [1] | log2 fold change [2] | log2 fold change [3] | log2 fold change [4] | log2 fold change (entinostat) | log2 fold change (vorinostat) | log2 fold change (citarinostat) | log2 fold change (silmitasertib) | log2 fold change [5] | log2 fold change [6]
UBR2 (UniProt Q8IWV8) | -0.007 | 0.038 | 0.039 | 0.007 | 0.049 | 0.137 | 0.05 | 0.061 | 0.044 | -0.14
UXT isoform 2 (UniProt Q9UBK9) | -0.041 | -0.067 | -0.108 | -0.011 | 0.004 | 0.047 | 0.129 | -0.033 | -0.051 | 0.007
TMEM9 (UniProt Q9P0T7) | -0.008 | 0.047 | -0.113 | 0.063 | -0.026 | -0.053 | 0.1 | -0.044 | -0.031 | 0.065
WDR41 (UniProt Q9HAD4) | 0 | -0.005 | -0.173 | -0.005 | 0.038 | 0.091 | 0.036 | 0.031 | -0.11 | -0.07
TOM1L1 (UniProt O75674) | -0.086 | 0.102 | 0.008 | 0.018 | -0.034 | 0.092 | -0.074 | 0.021 | 0.008 | -0.041
TTC38 (UniProt Q5R3I4) | 0.038 | 0.113 | -0.263 | -0.09 | 0.111 | 0.459 (active) | -0.243 | -0.156 | 0.042 | 0.313
WRB (UniProt O00258) | 0.003 | 0.019 | -0.018 | 0.006 | -0.011 | -0.035 | 0.034 | 0.028 | 0.062 | -0.042
UQCR10 (UniProt Q9UDW1) | -0.053 | -0.043 | 0.076 | 0.02 | -0.003 | 0.187 | 0.045 | -0.003 | -0.067 | -0.026
WDR37 isoform 2 (UniProt Q9Y2I8) | -0.041 | -0.01 | -0.052 | -0.08 | -0.004 | -0.068 | -0.012 | -0.059 | 0.032 | -0.162
WASH2P (UniProt Q6VEQ5) | 0.067 | -0.088 | -0.314 (active) | 0.02 | 0.028 | -0.016 | 0.029 | 0.06 | 0.092 | -0.045
TMEM164 (UniProt Q5U3C3) | 0.129 | -0.138 | -0.006 | -0.248 | -0.112 | 0.139 | 0.087 | 0.01 | -0.004 | -0.268
VRK1 (UniProt Q99986) | -0.056 | 0.025 | -0.11 | -0.144 | 0.059 | 0.046 | 0.023 | -0.028 | -0.138 | 0.063
WDR18 (UniProt Q9BV38) | 0.013 | -0.021 | -0.043 | 0.054 | 0.019 | 0.025 | 0.018 | 0.013 | -0.03 | 0.017
VPS50 (UniProt Q96JG6) | 0.003 | -0.073 | -0.11 | -0.046 | 0.06 | 0.099 | 0.068 | 0.06 | 0.037 | 0.003
TRMT10C (UniProt Q7L0Y3) | -0.055 | -0.027 | -0.137 | -0.018 | 0.022 | 0 | -0.018 | -0.026 | -0.075 | 0.035
TYW1 (UniProt Q9NV66) | -0.022 | 0.05 | 0.004 | 0.013 | 0.028 | -0.056 | 0.053 | 0.039 | -0.141 | -0.007
WDCP (UniProt Q9H6R7) | 0.062 | 0.049 | -0.011 | -0.025 | 0.019 | 0.037 | 0.118 | 0.172 | -0.033 | -0.035
WASHC5 (UniProt Q12768) | 0 | -0.011 | -0.232 (active) | -0.047 | 0.04 | 0.022 | 0.074 | 0.045 | 0.038 | -0.012
TMEM263 (UniProt Q8WUH6) | -0.044 | -0.335 | -0.389 | -0.299 | 0.123 | 0.058 | 0.068 | 0.057 | -0.08 | -0.037
USP24 (UniProt Q9UPU5) | 0.18 | 0.079 | -0.053 | 0.07 | -0.095 | -0.012 | 0.012 | 0.188 | -0.2 | 0.11
TMEM87B (UniProt Q96K49) | -0.098 | -0.062 | -0.266 | -0.1 | 0.135 | 0.057 | 0.021 | 0.096 | -0.032 | -0.117
XRCC5 (UniProt P13010) | -0.024 | -0.172 | -0.122 | -0.058 | 0.155 | 0.151 | 0.163 | 0.019 | -0.096 | -0.041
UCHL5 (UniProt Q9Y5K5) | -0.003 | -0.029 | -0.124 | -0.045 | 0.048 | 0.063 | 0.08 | 0.04 | -0.084 | -0.026
TRAM1 (UniProt Q15629) | -0.104 | -0.073 | -0.162 | -0.196 | -0.075 | 0.034 | -0.083 | 0.066 | 0.025 | -0.021
VTI1B (UniProt Q9UEU0) | 0.023 | -0.006 | -0.084 | -0.054 | -0.031 | -0.035 | -0.001 | 0.114 | 0.054 | -0.03
UBC (UniProt P0CG48) | -0.003 | -0.022 | 0.214 | 0.01 | -0.023 | -0.11 | -0.13 | -0.076 | -0.117 | -0.068
UFD1 isoform 1 (UniProt Q92890) | -0.001 | -0.015 | -0.03 | -0.001 | 0.01 | 0.003 | 0.061 | -0.014 | 0.014 | 0.034

Source: the supplement of paper PMC10849652
